The source of these data is PubChem BioAssay.

Experiment [1] can be described thus: yeast TOR pathway RPL19A-GFP modulators, primary screen, cell-based, S. cerevisiae, multiplex flow cytometry (AID 1862; in the data active = percent of DMSO control GFP below about 86%;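 note: lower values mimic rapamycin by blocking the RPL19A rise seen in DMSO cells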). The settings on record: S. cerevisiae RPL19A-GFP strain, flow cytometry fluorescence, 3 h; at 10 µM; stronger effect = lower value. For orientation: A flow cytometer gives signals particle by particle.
Experiment [2] in a line: modulators of MEP2-GFP levels in yeast, primary screen, S. cerevisiae, multiplex flow cytometry (AID 1867;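 active = GFP response, as percent of the DMSO control, above the screen-wide mean plus 3 SD, about 139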;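 note: median GFP channel fluorescence of barcode-gated MEP2-GFP cells measured by flow cytometry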). The settings on record: S. cerevisiae MEP2-GFP strain, 3 h, at 10 µM, stronger effect = higher value, 100% means same as DMSO wells.
A short description of experiment [3]: modulators of CIT2-GFP expression in yeast, primary screen, S. cerevisiae, GFP fusion, multiplex flow cytometry (AID 1870;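 active = percent response above a set limit, the screen-wide mean plus 3 SD, cut at about 130% in these data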;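 note: barcoded CIT2-GFP strain pooled with four other GFP strains with rapamycin as positive control; median GFP fluorescence per well over plate mean of DMSO wells so 100% = DMSO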). The following applies: 3 h, at 10 µM, stronger effect = higher value.
A short description of experiment [4]: modulators of LAP4-GFP expression in yeast, primary screen, S. cerevisiae, multiplex flow cytometry (AID 1873;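 active = GFP signal, as percent of the solvent control, above the screen mean plus 3 SD, about 149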). The following applies: 3 h, at 10 µM, stronger effect = higher value.
Experiment [5] is described as follows: modulators of AGP1-GFP expression in yeast TOR pathway, primary screen, cell-based, multiplex flow cytometry, S. cerevisiae (AID 1887;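 active = GFP signal above the screen-wide mean plus 3 SD, that is over about 124.5% of the solvent control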;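 note: AGP1-GFP fusion strain of S. cerevisiae within a five-strain barcoded multiplex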). The settings on record: 3 h, at 10 µM, stronger effect = higher value.
The nature of experiment [6]: inhibitors of CD8+ T cell-vesicle binding, pilot screen, LFA-1/ICAM-1 modulator project, MLPCN validation set, flow cytometry (AID 2523;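 active = response below a set limit, under 55% cells CD8-positive and vesicle-bound, and CD8 cells' 90th-percentile brightness under 279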;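 for vesicle binding response: mean PE anti-B7-1 fluorescence of CD8+ cells relative to row control; 100% = QL9-loaded vesicles with DMSO vehicle in the same plate row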). The settings on record: 2C mouse CD8+ T cells, at 7 µM, stronger effect = lower value; double positive events: measured here: CD8+/vesicle+ event percentage.
The target of experiment [7] is Integrin beta-1 (Homo sapiens) + Integrin alpha-4 (Homo sapiens) (UniProt P13612+P05556). As to the kind of experiment: inhibition of HUTS-21 binding to VLA-4, pilot screen, VLA-4 allosteric modulator project, U937 cells, HUTS-21 mAb, flow cytometry, validation set (AID 2674;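 active = inhibition above 50%, about 3 SD of the validation set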;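 note: antibody binding induced by the VLA-4 ligand LDV present at three times its Kd; 0% = LDV ligand with antibody and no compound and 100% = antibody without LDV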). The following applies: HUTS-21 LIBS mAb binding, at 6.7 µM, stronger effect = higher value, binding induced by LDV ligand.
Integrin beta-1 (Homo sapiens) + Integrin alpha-4 (Homo sapiens), sequence (P05556 whole entry, looked up): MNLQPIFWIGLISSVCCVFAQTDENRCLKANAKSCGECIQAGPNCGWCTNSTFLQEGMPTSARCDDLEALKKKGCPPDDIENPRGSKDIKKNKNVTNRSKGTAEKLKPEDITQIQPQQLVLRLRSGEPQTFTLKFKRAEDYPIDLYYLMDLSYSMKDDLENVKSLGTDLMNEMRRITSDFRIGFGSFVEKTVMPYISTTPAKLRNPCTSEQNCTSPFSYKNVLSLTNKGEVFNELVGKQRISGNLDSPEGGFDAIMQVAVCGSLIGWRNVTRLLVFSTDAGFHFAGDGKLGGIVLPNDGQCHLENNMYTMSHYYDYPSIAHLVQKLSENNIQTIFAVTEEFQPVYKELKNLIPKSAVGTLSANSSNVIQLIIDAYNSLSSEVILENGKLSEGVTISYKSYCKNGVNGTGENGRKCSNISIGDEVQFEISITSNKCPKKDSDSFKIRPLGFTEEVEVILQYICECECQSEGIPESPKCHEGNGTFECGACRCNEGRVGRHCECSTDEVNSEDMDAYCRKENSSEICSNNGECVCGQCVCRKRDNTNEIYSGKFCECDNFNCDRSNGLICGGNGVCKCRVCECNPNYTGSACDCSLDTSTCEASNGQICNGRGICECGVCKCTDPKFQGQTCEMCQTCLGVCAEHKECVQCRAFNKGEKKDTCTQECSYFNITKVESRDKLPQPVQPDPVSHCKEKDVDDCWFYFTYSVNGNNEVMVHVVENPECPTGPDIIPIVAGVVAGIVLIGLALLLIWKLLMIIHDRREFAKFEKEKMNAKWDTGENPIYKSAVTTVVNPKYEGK
Integrin beta-1 (Homo sapiens) + Integrin alpha-4 (Homo sapiens), sequence (P13612 whole entry, looked up): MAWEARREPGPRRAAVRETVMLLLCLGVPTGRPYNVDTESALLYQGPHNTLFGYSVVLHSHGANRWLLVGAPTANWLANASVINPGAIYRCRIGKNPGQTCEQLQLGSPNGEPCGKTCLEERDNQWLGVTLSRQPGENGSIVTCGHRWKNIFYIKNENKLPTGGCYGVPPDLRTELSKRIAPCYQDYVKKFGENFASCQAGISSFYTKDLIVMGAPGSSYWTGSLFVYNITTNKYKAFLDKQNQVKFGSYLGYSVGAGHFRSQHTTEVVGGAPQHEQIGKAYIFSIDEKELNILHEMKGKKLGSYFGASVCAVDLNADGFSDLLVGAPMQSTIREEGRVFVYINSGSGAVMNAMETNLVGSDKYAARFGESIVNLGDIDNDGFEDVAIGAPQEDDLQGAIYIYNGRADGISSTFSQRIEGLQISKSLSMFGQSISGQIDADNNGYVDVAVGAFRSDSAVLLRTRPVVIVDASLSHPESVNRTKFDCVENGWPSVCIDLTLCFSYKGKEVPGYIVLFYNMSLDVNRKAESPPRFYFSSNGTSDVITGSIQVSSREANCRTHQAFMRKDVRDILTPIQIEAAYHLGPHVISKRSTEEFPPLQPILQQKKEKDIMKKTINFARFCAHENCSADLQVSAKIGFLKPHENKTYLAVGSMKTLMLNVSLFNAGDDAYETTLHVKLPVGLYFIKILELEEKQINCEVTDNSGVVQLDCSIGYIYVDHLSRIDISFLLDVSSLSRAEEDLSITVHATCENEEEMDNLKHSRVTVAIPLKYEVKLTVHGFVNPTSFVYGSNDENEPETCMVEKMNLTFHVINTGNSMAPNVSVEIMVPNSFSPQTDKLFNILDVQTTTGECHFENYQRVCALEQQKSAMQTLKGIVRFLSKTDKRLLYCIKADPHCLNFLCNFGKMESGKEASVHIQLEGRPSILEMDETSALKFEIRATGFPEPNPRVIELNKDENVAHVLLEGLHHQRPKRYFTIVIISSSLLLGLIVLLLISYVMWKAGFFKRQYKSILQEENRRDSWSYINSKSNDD

The nature of experiment [8]: superoxide lowering in aged yeast cells, pilot screen, validation compound set (AID 2706;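 active = superoxide response below 65% of plate, a cut near 3 SD across the whole screen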;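 note: yeast exposed to compound for one week at 30 degrees C before staining; 100% = mean of all compound wells on the same plate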). The settings on record: S. cerevisiae aging, superoxide DHE fluorescence; at 10 µM; stronger effect = lower value.
In experiment [9] the target is Beta-adrenergic receptor kinase 1 (Homo sapiens) (UniProt P25098). As to the kind of experiment: GRK2 binders displacing RNA aptamer, biochemical, validation, human GRK2, bead flow cytometry (AID 488806;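 active = aptamer binding inhibition above 30%, about 3 SD of noise from non-fluorescent compounds; inactive = inhibition at or below 30%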). The settings on record: bead-bound GRK2, FAM-aptamer displacement, at 10 µM, stronger effect = higher value.
Beta-adrenergic receptor kinase 1 (Homo sapiens), sequence (P25098 whole entry, looked up): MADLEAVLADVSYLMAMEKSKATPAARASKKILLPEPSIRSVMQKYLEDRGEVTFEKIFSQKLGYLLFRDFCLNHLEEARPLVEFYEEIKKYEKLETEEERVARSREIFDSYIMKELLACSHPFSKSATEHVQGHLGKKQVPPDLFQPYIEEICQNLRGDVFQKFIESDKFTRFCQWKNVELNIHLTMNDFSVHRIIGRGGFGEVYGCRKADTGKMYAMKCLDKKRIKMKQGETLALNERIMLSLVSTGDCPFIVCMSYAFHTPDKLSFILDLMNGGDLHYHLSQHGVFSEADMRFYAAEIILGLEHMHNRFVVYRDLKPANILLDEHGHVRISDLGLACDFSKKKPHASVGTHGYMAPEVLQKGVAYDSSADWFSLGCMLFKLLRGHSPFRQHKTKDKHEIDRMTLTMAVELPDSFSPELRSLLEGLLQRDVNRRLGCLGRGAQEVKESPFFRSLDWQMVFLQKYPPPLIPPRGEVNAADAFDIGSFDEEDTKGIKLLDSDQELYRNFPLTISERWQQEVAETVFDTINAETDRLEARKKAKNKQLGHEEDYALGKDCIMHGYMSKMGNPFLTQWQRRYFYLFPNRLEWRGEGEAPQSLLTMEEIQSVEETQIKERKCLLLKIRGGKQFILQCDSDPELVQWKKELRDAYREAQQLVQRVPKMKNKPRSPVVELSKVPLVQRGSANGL
Experiment [10] has as its target Beta-2 adrenergic receptor (Homo sapiens) (UniProt P07550). The experiment is described as follows: beta2AR agonists driving receptor internalization, pilot screen, cell-based, FAP fluorogen, flow cytometry, validation set (AID 504459).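 Note: agonist-driven loss of surface beta2AR via internalization measured by FAP dye flow cytometry.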 The settings on record: Am2.2-beta2AR cells, FAP surface receptor flow cytometry; at 10 µM; stronger effect = higher value.
Experiment [11] deals with AP-2 complex subunit beta (Homo sapiens) (UniProt P63010). As to the kind of experiment: inhibitors of arrestin peptide binding to AP2, pilot screen, biochemical, validation set, GST-AP2 beads, flow cytometry (AID 504541;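 active = inhibition above 54%, about 3 SD of non-fluorescent compounds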;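 note: AP2 carries R879A mutation and is captured from E. coli lysate; bead-bound FITC arrestin peptide fluorescence measuring arrestin peptide binding to AP2; 0% = DMSO wells and 100% = excess unlabeled arrestin peptide control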). The settings on record: FITC arrestin peptide, at 10 µM, stronger effect = higher value, AP2 beta2 appendage fragment, R879A mutant.
AP-2 complex subunit beta (Homo sapiens), sequence (P63010 whole entry, looked up, the tested form may be a part, one chain of several): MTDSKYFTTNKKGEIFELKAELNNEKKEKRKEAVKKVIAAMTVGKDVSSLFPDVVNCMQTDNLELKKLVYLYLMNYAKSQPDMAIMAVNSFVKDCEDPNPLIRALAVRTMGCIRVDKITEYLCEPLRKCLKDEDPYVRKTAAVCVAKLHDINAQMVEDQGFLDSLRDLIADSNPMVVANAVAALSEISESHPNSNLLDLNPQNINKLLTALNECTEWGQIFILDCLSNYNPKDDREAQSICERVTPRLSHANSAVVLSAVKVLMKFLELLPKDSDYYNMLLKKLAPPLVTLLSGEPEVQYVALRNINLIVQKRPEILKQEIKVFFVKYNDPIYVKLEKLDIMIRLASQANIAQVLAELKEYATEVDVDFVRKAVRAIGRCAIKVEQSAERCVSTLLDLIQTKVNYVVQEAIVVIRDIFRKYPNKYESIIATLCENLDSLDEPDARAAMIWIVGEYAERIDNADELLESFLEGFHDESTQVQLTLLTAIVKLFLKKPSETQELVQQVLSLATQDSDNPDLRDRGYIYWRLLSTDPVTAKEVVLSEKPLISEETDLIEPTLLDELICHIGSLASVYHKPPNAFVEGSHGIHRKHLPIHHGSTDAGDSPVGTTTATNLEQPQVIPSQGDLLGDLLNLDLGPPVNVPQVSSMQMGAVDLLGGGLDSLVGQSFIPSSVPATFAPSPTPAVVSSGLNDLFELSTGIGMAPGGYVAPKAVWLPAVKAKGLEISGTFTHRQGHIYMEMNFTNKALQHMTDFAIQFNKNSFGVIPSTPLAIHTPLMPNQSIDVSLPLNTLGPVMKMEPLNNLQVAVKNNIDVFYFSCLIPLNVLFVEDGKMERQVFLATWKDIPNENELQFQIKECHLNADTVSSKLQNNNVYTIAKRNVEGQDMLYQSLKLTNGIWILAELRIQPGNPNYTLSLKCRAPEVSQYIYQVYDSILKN
The nature of experiment [12]: yeast V-ATPase proton transport modulators, S. cerevisiae, pHLuorin, HTS validation (AID 504600; in the data active = response above about 15%;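 note: plate controls were DMSO for no effect and reference compound for full effect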). The following applies: S. cerevisiae pHLuorin cytosolic pH, at 10 µM, stronger effect = higher value.
Experiment [13] concerns anti-desmoglein-3 scFv antibody binding to human DSG3. The experiment is described as follows: inhibitors of anti-DSG3 scFv binding to DSG3, pilot screen, biochemical, validation compound set, bead-based, flow cytometry (AID 588368;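 active = binding below the plate cutoff, the plate median minus 3 SD, with a reading above zero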;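 note: signal is the median channel fluorescence of bead-bound GFP antibody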). The settings on record: Protein G beads, DSG3-Fc, scFv-GFP binding, at 10 µM, stronger effect = lower value.
Experiment [14] can be described thus: inhibitors of fungal efflux pumps CDR1, CDR2, MDR1, pilot screen, validation compound set, multiplex, phenotypic (AID 588506;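 active = efflux inhibition above 0.42, the validation set average plus 4 SD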;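 note: Nile Red retained in cells so higher fluorescence means more efflux inhibition; 0 = negative control wells and 1 = enniatin B 25 µM full block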). The settings on record: S. cerevisiae pump-expressing triplex, Nile Red efflux flow cytometry; at 10 µM; stronger effect = higher value; the pumps come from Candida albicans.
Experiment [15] addresses ATP-binding cassette sub-family B member 6 (Homo sapiens) (UniProt Q9NP58). The experiment is described as follows: ABCB6 transporter inhibitors, pilot screen, K562-ABCB6 cells, flow cytometry, validation set (AID 588550;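 active = inhibition above the screen-wide mean plus 3 SD, about 51%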;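 note: 0% = DMSO wells and 100% = benzethonium chloride 70 µM positive control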). The following applies: K562-ABCB6 porphyrin accumulation, 1 h, at 10 µM, stronger effect = higher value.
Experiment [16] in a line: promoters of myeloid differentiation in arrested cells, primary screen, cell-based, GFP/MAC1 double positive, flow cytometry, validation set (AID 588685;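 active = differentiation response of at least 50%, scaled between solvent and reference control, from cells with both markers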;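 note: compound exposure lasts four days before antibody staining and flow analysis; 0% = DMSO wells and 100% = 5 µM fulvestrant positive control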). The settings on record: ER-HoxA9 marrow cells, stronger effect = higher value, normalized: vehicle 0, fulvestrant 100.

Inconclusive results are not listed. Activity calls are given as the source filed them.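 Rule for the calls, unless noted: active = percent response above 42, roughly 3 SD of non-fluorescent test compounds; inactive = the rest.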

Beta-2 adrenergic receptor (Homo sapiens), sequence (P07550 whole entry, looked up): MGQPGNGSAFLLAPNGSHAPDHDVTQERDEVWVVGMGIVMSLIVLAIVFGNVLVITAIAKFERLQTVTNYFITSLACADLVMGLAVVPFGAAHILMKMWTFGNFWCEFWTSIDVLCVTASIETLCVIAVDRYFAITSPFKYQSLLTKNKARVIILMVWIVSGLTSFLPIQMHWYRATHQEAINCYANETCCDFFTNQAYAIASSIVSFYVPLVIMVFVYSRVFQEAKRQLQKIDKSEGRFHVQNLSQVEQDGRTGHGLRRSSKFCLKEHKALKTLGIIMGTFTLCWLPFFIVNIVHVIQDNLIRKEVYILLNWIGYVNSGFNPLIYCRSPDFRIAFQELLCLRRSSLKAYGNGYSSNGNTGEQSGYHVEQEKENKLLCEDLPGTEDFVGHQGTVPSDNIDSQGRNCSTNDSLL
ATP-binding cassette sub-family B member 6 (Homo sapiens), sequence (Q9NP58 whole entry, looked up): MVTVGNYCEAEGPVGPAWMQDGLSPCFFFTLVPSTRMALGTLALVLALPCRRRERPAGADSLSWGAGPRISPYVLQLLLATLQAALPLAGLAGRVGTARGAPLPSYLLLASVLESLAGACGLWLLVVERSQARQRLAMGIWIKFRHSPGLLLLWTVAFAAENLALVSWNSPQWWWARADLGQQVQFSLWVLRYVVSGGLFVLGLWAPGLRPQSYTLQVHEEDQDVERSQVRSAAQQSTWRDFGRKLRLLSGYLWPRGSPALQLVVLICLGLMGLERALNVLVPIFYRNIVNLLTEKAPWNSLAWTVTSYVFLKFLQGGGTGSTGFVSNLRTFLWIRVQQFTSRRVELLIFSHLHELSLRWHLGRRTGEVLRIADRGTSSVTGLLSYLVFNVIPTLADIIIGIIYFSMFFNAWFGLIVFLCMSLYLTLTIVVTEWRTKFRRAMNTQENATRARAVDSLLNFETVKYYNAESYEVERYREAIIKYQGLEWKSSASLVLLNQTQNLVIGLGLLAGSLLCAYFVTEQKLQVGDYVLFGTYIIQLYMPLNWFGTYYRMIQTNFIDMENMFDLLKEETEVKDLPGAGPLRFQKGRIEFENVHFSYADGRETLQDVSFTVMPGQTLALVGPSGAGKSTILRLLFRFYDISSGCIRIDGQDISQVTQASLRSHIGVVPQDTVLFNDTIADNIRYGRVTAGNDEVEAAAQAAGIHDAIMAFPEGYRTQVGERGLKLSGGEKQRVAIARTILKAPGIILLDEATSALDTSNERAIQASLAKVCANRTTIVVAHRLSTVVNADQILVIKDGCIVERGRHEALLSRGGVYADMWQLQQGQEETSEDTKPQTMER

The inhibition is the relative decrease from the control value, in per cent. With `Cc1cn([C@H]2C[C@H](N=[N+]=[N-])[C@@H](CO)O2)c(=O)[nH]c1=O`, the percent of DMSO control GFP in experiment [1] was 94.2% (inactive). For the same molecule, the GFP response vs DMSO in experiment [2] was 138% (inactive); in experiment [4], 82.5% (inactive). The percent response of DMSO control in experiment [3] was 110% (inactive). Besides, the GFP response, % of DMSO in experiment [5] is 95.9% (inactive). Also, in experiment [6], the double positive events came to 61.7%. Besides, in experiment [6], the vesicle binding response was 179% (inactive). Besides, the inhibition was 16.2% (inactive) in [7], -5.32% (inactive) in [11] and 13% (inactive) in [15]. In addition, in [8], the superoxide response (% of plate) is 88.8% (inactive). For the same molecule, in experiment [9], the aptamer binding inhibition was 6% (inactive). Moreover, the response in [10] was 2.53% (inactive); in [12], 9.2% (inactive). Besides, the binding (% of control) in [13] was 103% (inactive). Further, in [14], the efflux inhibition (fraction of control) was 0.05 (inactive). Further, the differentiation response in experiment [16] was 14.7% (inactive).
Regarding `Nc1ccc(S(N)(=O)=O)cc1N`, the percent of DMSO control GFP in experiment [1] is 98.1% (inactive). The GFP response vs DMSO in [2] was 119% (inactive); in experiment [4] it was 84.7% (inactive). In addition, in experiment [3], the percent response of DMSO control is 99.2% (inactive). The GFP response, % of DMSO in [5] was 91.7% (inactive). Further, the double positive events in experiment [6] stood at 66.3%. In experiment [6], the vesicle binding response is 202% (inactive). Moreover, the inhibition was 3.55% (inactive) in [7], 7.24% (inactive) in experiment [11] and 14% (inactive) in experiment [15]. For the same molecule, in experiment [8], the superoxide response (% of plate) is 82.8% (inactive). In addition, in [9], the aptamer binding inhibition was 3% (inactive). Besides, the response was 31.7% (inactive) in experiment [10] and 0.32% (inactive) in experiment [12]. The binding (% of control) in experiment [13] was 103% (inactive). For the same molecule, the efflux inhibition (fraction of control) in experiment [14] is -0.28 (inactive). Moreover, the differentiation response in [16] was 2.46% (inactive).
For `Cc1ccsc1/C=C/C1=NCCCN1C`, in experiment [1], the percent of DMSO control GFP is 106% (inactive). Further, the values for the GFP response vs DMSO in experiment [2] and in [4] were 104% (inactive) and 103% (inactive), respectively. In addition, the percent response of DMSO control in experiment [3] is 112% (inactive). The GFP response, % of DMSO in experiment [5] was 118% (inactive). Further, the double positive events in experiment [6] came out at 67.3%. The vesicle binding response in experiment [6] was 168% (inactive). The results for the inhibition in experiment [7], in experiment [11] and in [15] were -34.6% (inactive), -5.94% (inactive) and 1% (inactive), respectively. For the same molecule, the superoxide response (% of plate) in [8] was 104% (inactive). The aptamer binding inhibition in experiment [9] was 1% (inactive). Moreover, the response in [10] is 3.43% (inactive); in experiment [12], 1.52% (inactive). In addition, the binding (% of control) in experiment [13] is 104% (inactive). Moreover, in [14], the efflux inhibition (fraction of control) was -0.135 (inactive). Besides, in experiment [16], the differentiation response was -3.11% (inactive).
On to `Cc1cc(OC(=O)CNC(=O)OC(C)(C)C)c2c(C)cc(=O)oc2c1`, for which the percent of DMSO control GFP in experiment [1] is 101% (inactive). Moreover, the GFP response vs DMSO in experiment [2] was 105% (inactive); in experiment [4], 108% (inactive). Further, in experiment [3], the percent response of DMSO control was 97.7% (inactive). In experiment [5], the GFP response, % of DMSO is 111% (inactive). In [6], this molecule returned a double positive events of 62.2%. Besides, the vesicle binding response in experiment [6] is 460% (inactive). Also, the figures for the inhibition in experiment [7], in [11] and in experiment [15] were 10.8% (inactive), 6.94% (inactive) and 2% (inactive), respectively. For the same molecule, the superoxide response (% of plate) in experiment [8] is 107% (inactive). Besides, the aptamer binding inhibition in experiment [9] was 3% (inactive). Besides, the response in experiment [10] was -17.2% (inactive); in experiment [12], -0.27% (inactive). For the same molecule, in experiment [13], the binding (% of control) is 93.1% (inactive). In addition, in experiment [14], the efflux inhibition (fraction of control) is 0 (inactive). In addition, the differentiation response in experiment [16] was 3.88% (inactive).
On to `O=C(NCCc1c[nH]c2ccccc12)c1cccnc1`, for which the percent of DMSO control GFP in experiment [1] is 101% (inactive). Further, the GFP response vs DMSO is 101% (inactive) in experiment [2] and 113% (inactive) in [4]. In experiment [3], the percent response of DMSO control was 98.6% (inactive). Besides, in [5], the GFP response, % of DMSO was 103% (inactive). Besides, the double positive events in experiment [6] is 61.5%. For the same molecule, in experiment [6], the vesicle binding response is 188% (inactive). Further, the inhibition in experiment [7] was 2.3% (inactive); in [11], 17.6% (inactive); in [15] it was 6% (inactive). For the same molecule, the superoxide response (% of plate) in experiment [8] is 93.7% (inactive). In [9], the aptamer binding inhibition is 3% (inactive). In addition, the response in experiment [10] is -0.09% (inactive); in experiment [12], -6.3% (inactive). Further, the binding (% of control) in experiment [13] was 90.1% (inactive). For the same molecule, the efflux inhibition (fraction of control) in [14] is 0.3 (inactive). For the same molecule, in experiment [16], the differentiation response was 12% (inactive).
